Screening results (PubChem BioAssay)
Sampled rows, rich in hits. Any-hit rate of the full collection: about 1.7%.
HDAC3 inh: HDAC3 deacetylase inhibitors, primary screen, biochemical, fluorescence, cell-free homogeneous | Histone deacetylase 3 (Homo sapiens), O15379 | recombinant HDAC3, fluorogenic peptide/trypsin coupled | AID 2718, 2010 | hit rate 0.15% among 320,000 | inhibition, % at 8.3 µM; in the data active means inhibition above about 26%, passing the limit was not always enough
LANA-H2A inh: blockers of LANA interaction with H2A/H2B – biochemical, FP readout, HTS, primary screen; cell-free LANA-H2A/H2B peptide, fluorescence polarization; inhibition, % (no concentration beside the values); hit rate 0.6% among 320,000; AID 2629, 2010; in the data active means inhibition mostly above about 10%, no sharp cut-off; inactive means mostly below about 6.7%
m5-HT2A agonist: mouse Htr2a agonists via beta-arrestin recruitment, primary screen, cell-based, luminescence; 5-hydroxytryptamine receptor 2A (Mus musculus), P35363; CHO-K1 mHTR2A beta-arrestin complementation; percent of 30 µM serotonin response; activation, % at 7.6 µM; hit rate 0.66% among 360,000; AID 624169, 2012;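 active means activation above a run cutoff, the mean activation of all tested compounds plus 3 SD, cut at about 14% in these data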;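 further: 0% = plate median of compound wells and 100% = 30 µM serotonin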
Target sequence (P35363 whole entry, looked up): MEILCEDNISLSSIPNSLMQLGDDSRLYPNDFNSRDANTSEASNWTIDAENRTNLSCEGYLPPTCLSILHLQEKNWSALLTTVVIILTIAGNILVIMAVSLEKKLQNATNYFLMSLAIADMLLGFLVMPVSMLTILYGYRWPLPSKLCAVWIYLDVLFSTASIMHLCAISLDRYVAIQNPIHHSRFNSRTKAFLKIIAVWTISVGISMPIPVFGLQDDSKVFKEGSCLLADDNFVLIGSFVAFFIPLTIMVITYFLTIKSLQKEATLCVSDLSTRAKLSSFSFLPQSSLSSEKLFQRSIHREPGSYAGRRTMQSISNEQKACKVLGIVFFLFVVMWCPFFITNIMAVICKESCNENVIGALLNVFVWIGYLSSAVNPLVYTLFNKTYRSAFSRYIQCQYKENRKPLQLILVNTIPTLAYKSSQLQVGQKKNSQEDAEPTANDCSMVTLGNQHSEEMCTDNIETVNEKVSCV
CTSL1 counter: Fasciola hepatica cathepsin L1 inhibitors, primary screen, counter-screen for PFM18AAP inhibitor project, biochemical, QFRET, fluorogenic peptide substrate; recombinant F. hepatica cathepsin L1, Z-Leu-Arg-MCA fluorescence; inhibition, % at 5.96 µM; hit rate 0.49% among 300,000; AID 1906, 2009;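 active means inhibition above the mean of all tested compounds plus 3 SD, set per screening campaign, cut at about 17% in these data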;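 further: 0% = plate median of test compound wells and 100% = 1 µM Z-Phe-Ala-diazomethylketone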
The depositor's hits bear a star; · = not tested or not shown; + = active, no number.

SMILES	HDAC3 inh	LANA-H2A inh	m5-HT2A agonist	CTSL1 counter
Cc1ccc2c(c1)c1c(n2CC(O)Cn2c(C)nc3ccccc32)/C(=N\O)CCC1 (configuration not stated)	28*	0	4	3
O=C(N/N=C/c1c(O)ccc2ccccc12)c1ccc[n+](CCO)c1	8	-6	-7	20*
NS(=O)(=O)c1ccc(NC2=CC(=O)C(=O)c3ccccc32)cc1	4	-1	6	17*
CSc1nnc(-c2ccco2)c(-c2ccco2)n1	0	6	-1	53*
CC(C)C[C@H](NC(=O)c1nc[nH]c1C(=O)NCc1ccccc1)C(=O)OC(C)(C)C	40*	2	3	4
Oc1ccccc1/C=N/Nc1ncc(Br)cn1	6	+	-8	1
O=C(O)c1cn(Cc2ccccc2)c2ccc(Cl)cc2c1=O	8	-4	-9	10
CC(CCC(=O)O)C1CC[C@H]2C3CCC4CC(=O)CCC4(C)[C@H]3CC(=O)C12C (some centres not stated)	-2	4	1	3
CN(C)CCOC(c1ccccc1)c1ccccc1 (tested in a mixture with another compound)	-1	13*	-8	10
O=C1C(Cl)=C(N2CCOCC2)C(=O)N1c1cccc(C(F)(F)F)c1	-2	2	-2	23*
CN(C)c1nc(N(C)C)c2cnn(C)c2n1	·	·	1	·
CCCCNCCOCCSc1ccc(Cl)cc1	0	-6	30*	0
CC1CCN(c2ccc(NC(=O)C3CCCN3S(=O)(=O)c3ccc(F)cc3)cc2)CC1 (configuration not stated)	-5	7	-3	·
CC[C@@H](C)[C@H](NC(=O)OC(C)(C)C)c1nnc(S(=O)(=O)Cc2cc(C)ccc2C)o1	17	3	-8	76*
COc1ccccc1NC(=O)c1ccc(NC(=O)COC(=O)C2CC2C)cc1 (configuration not stated)	-1	19*	-1	-1
COc1cc(-c2nc(CN3CCCCC3CCNC(C)=O)c(C)o2)ccc1F (configuration not stated)	·	3	1	-4
CN1CCN(C(=O)C2=C[C@@H](c3ccc(Br)cc3)C[C@@H](OCc3ccc(CO)cc3)O2)CC1	-2	-3	-10	17*
Cc1cc(NN)nc(NS(=O)(=O)c2ccccc2)n1	2	-1	2	-5
CC1(C)CC(=O)c2cnc(NC3CC3)nc2C1	4	18*	0	3
CCCc1cc(Nc2cccc(OC)c2)n2ncnc2n1	0	-1	-2	18*
CCCc1cc(C(=O)Nc2ccc(C(=O)c3ccc(C)cc3)cc2)n(C)n1	-1	-1	-11	5
CCNC(=O)C1(C)CCN(C(=O)c2ccc(OC)c(OC)c2)C1 (configuration not stated)	·	·	1	·
COc1ccc2[nH]cc(CCNC(=S)NC3CCCC3)c2c1	0	2	-4	-4
CC1(c2ccccc2)NC(=O)N(CC(=O)Nc2ccccc2N2CCCC2)C1=O (configuration not stated)	6	-7	5	18*
CCc1nc2ccccc2c(C(=O)OCC(=O)N2CC(C)OC(C)C2)c1C (configuration not stated)	2	-3	4	-2
SMILES	HDAC3 inh	LANA-H2A inh	m5-HT2A agonist	CTSL1 counter
CCOC(=O)c1c(C)c(-c2ccccc2)n(CC(=O)NCCCN(CC)CC)c1C	1	3	-3	-3
COCOc1ccc(-c2ncc(OC)nc2NC(=O)c2cc(C)oc2C)cc1	·	·	-4	·
CCOC(=O)C1CCCN(C(=O)C2c3ccccc3Oc3ccccc32)C1 (configuration not stated)	0	71*	3	10
Nc1ccc(N2CCOCC2)c2nonc12	3	3	0	32*
C[C@H](NC(=O)c1ccccc1)C(=O)N1CCN(c2ccccc2)CC1	-3	0	3	1
Cc1cc(/C=N/NC(N)=S)c(O)c(/C=N/NC(N)=S)c1	5	0	4	19*
Cc1ccc2oc(C(=O)NCC3CCOCC3)c(C)c2c1	1	2	-4	-2
COc1cccc(CN2CC(C(=O)NCCc3nccs3)CCC2=O)c1 (configuration not stated)	·	·	10	·
Cn1nc(N2CCN(S(=O)(=O)c3ccccc3)CC2)c(=O)n(C)c1=O	-3	·	0	·
COc1ccccc1C1NC(=O)NC(C)=C1C(=O)OC1CCCCC1 (configuration not stated)	-5	-4	15*	-6
C[C@@H]1O[C@@H]1P(=O)(O)O	-3	3	5	2
S=c1cn[nH]c2ccccc12	·	·	3	·
CC(C)CC(=O)Nc1ccc(C(=O)COC(=O)C2=COCCO2)cc1	2	1	0	-1
O=C(Oc1ccc(N(Cc2cccs2)C2=NS(=O)(=O)c3ccccc32)cc1)c1ccccc1	69*	-1	-2	1
Nc1cccc(Nc2nc(OC(C(F)(F)F)C(F)(F)F)nc(OC(C(F)(F)F)C(F)(F)F)n2)c1	49*	2	2	7
CCOc1ccc(C2CC(c3ccccc3C)n3nc(N)nc3N2)cc1 (configuration not stated)	-2	33*	-1	-1
O=C(CS(=O)(=O)Cc1ccccc1)N1CCN(c2ccccc2F)CC1	-3	-1	1	2
Cc1cc2nc(C)n(CCCNC(=O)Nc3ccc(C#N)cc3)c2cc1C	-1	-10	44*	2
COc1ccc(N2CCN(CCNC(=O)CCCn3c(=O)[nH]c4cc(Cl)ccc4c3=O)CC2)cc1	-1	19*	-5	-2
COc1ccc(/C=C(/NC(=O)c2ccc(C)cc2)C(=O)NCc2ccncc2)cc1	3	-1	3	21*
O=C(O)c1ccccc1C(=O)NCc1ccccc1	-1	0	-4	-2
COc1ccc(/C=N/n2cnc3c([nH]c4ccccc43)c2=O)cc1COc1ccccn1	10	-1	·	26*
O=C(NC1CCS(=O)(=O)C1)c1ccc(N2CCCCC2)c([N+](=O)[O-])c1 (configuration not stated)	-7	4	-2	-6
CCOc1ccc(-c2nc(N)ncc2Oc2cccc(OC)c2)c(O)c1	27*	1	9	2
Cc1ccc(C(=O)C(OC(=O)CNC(=O)c2ccc(Cl)cc2)c2ccccc2)cc1 (configuration not stated)	0	3	0	20*
Cc1ccc(NC2=C/C(=N\S(=O)(=O)c3cccs3)c3ccccc3C2=O)c(C)c1	5	-3	-5	88*
O=[N+]([O-])c1ccc(-n2nnnc2-c2ccccc2)c([N+](=O)[O-])c1	-1	-17	2	20*
